In PubChem BioAssay (Tox21):
Records with an inconclusive call do not appear. A structure can be active in one record and inactive in another. The source made the active and inactive calls. Unless noted, the call rests on the fitted dose curve; in most records, active means well fitted curve in the direction sought with a large enough effect in the repeat runs; inconclusive means weak or mixed curves; inactive means no such curve, though single readings can be large; an effect the other way counts as inactive or inconclusive.

Experiments:
[1] = qHTS assay to identify small molecule agonists of the hypoxia (HIF-1) signaling pathway - cell viability counter screen (AID 1224844; calls by dose curve; further: nearly all actives have a fitted effect of over 50% in size)
Method in brief: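 Cytotoxicity was measured in parallel with the HRE-driven beta-lactamase readout: after 17 hrs of compound exposure at 37C, HRE-bla ME-180 cells received CellTiter-Glo and luminescence was recorded 30 min later.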

[2] = qHTS assay to identify small molecule agonists of H2AX (AID 1224845; active means well fitted activation curve with a large enough effect in the signal ratio in the repeat runs, not every such curve was filed as active; the % refers to the signal ratio)
Method in brief: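 Phospho-H2AX Ser139 measured by HTRF (ex 320 nm; em 665 and 620 nm) after 24 hr antibody incubation. Compounds, 15 concentrations, 0.76% DMSO, were applied to CHO-K1 cells for 3hr at 37C before lysis.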

[3] = qHTS assay to identify small molecule agonists of the hypoxia (HIF-1) signaling pathway (AID 1224846; active means well fitted activation curve with a large enough effect in the signal ratio in the repeat runs, not every such curve was filed as active; the % refers to the signal ratio)
Method in brief: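 Compounds from the Tox21 10K library, dissolved in DMSO, are tested for induction of a hypoxia response element–controlled beta-lactamase reporter in ME-180 cells. Exposure lasts 17 hrs at 37C after a 5 hr settling period, followed by CCF4-AM FRET substrate.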

[4] = qHTS assay to identify small molecule agonists of H2AX - cell viability counter screen (AID 1224847; calls by dose curve;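 further: wild-type CHO-K1 cells; top concentration of the series differs between compounds; nearly all actives have a fitted effect of over 30% in size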)
Method in brief: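 Counter-screen for viability: CellTiter-Glo ATP luminescence read after 3 h compound treatment (15-point titration, 0.76% DMSO final) of CHO-K1 cells at 37C, with 30 min room-temperature reagent incubation.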

[5] = qHTS assay to identify small molecule antagonists of the estrogen related receptor (ERR) signaling pathway from Tox21 library (AID 1224848); further: nearly all actives have a fitted effect of over 50% in size
Method in brief: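 ERR cell line, 2,000 cells/well. 6 h settle, then compound (DMSO) added; 18 h at 37 C; ONE-Glo luminescence after 30 min RT.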

[6] = qHTS assay to identify small molecule agonists of the estrogen related receptor (ERR) signaling pathway from Tox21 library (AID 1224849; calls by dose curve; further: nearly all actives have a fitted effect of over 15% in size); details: ERR reporter cell line, ONE-Glo luciferase, 18 h; at 92.4 µM (top of the series) unless noted
Method in brief: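 Cells carrying the ERR reporter were plated and allowed to settle for 6 h, exposed to library compounds for 18 h at 37 C, then lysed with ONE-Glo and luminescence measured.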

[7] = qHTS RealTime-Glo MT Cell Viability Assay in HepG2 cells - 24 hour (AID 1224867); further: nearly all actives have a fitted effect of over 50% in size
Method in brief: (§1)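 Luminescence read-out: viable HepG2 cells reduce a prosubstrate to a NanoLuc substrate, giving a signal proportional to live cell number. Reads taken at 0, 8, 16, 24, 32 and 40 h of compound exposure at 37 C.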

[8] = qHTS RealTime-Glo MT Cell Viability Assay in HEK293 cells - 32 hour (AID 1224868); further: top concentration of the series differs between compounds; nearly all actives have a fitted effect of over 50% in size
Method in brief: (§2)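 Nonlytic real-time viability readout: viable cells convert prosubstrate to NanoLuc substrate, giving luminescence proportional to live cell number. HEK293, 600 cells/well, compound added after 5 h, continuous culture at 37 C.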

[9] = A CellTox Green Cytotoxicity Assay to monitor cytotoxicity in HEK293 cells - 0 hour (AID 1224869); further: nearly all actives have a fitted effect of over 50% in size
Method in brief: (§3)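 Cells (HEK293, 600/well) and dye reagent are dispensed together. After 5 h at 37 C, 23 nL compound is pinned in. Plates stay at 37 C for 40 h with fluorescence read at 0h, 8h, 16h, 24h, 32h and 40h.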

[10] = qHTS RealTime-Glo MT Cell Viability Assay in HepG2 cells - 40 hour (AID 1224870); further: nearly all actives have a fitted effect of over 50% in size
Method in brief: (§4)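 Real-time viability: cells seeded at 600 per well together with NanoLuc and cell-permeant prosubstrate, compounds added after 5 h incubation. Luminescence tracked at 0, 8, 16, 24, 32 and 40 h of exposure.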

[11] = A CellTox Green Cytotoxicity Assay to monitor cytotoxicity in HEK293 cells - 40 hour (AID 1224871); further: nearly all actives have a fitted effect of over 45% in size
Method in brief: as §3

[12] = qHTS RealTime-Glo MT Cell Viability Assay in HEK293 cells - 16 hour (AID 1224872)
Method in brief: as §2

[13] = qHTS RealTime-Glo MT Cell Viability Assay in HepG2 cells - 8 hour (AID 1224873); further: nearly all actives have a fitted effect of over 55% in size
Method in brief: as §4

[14] = qHTS RealTime-Glo MT Cell Viability Assay in HEK293 cells - 40 hour (AID 1224874); details: RealTime-Glo luminescence; max response: stronger effect = lower value; further: nearly all actives have a fitted effect of over 50% in size
Method in brief: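 Real-time viability in HEK293: signal arises when living cells convert a prosubstrate for NanoLuc in the medium, so luminescence tracks viable cell number. Compound (23 nL, DMSO) added 5 h post-seeding; kinetic reads at 0–40 h, 37 C.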

[15] = A CellTox Green Cytotoxicity Assay to monitor cytotoxicity in HEK293 cells - 24 hour (AID 1224875); further: nearly all actives have a fitted effect of over 45% in size
Method in brief: as §3

[16] = A CellTox Green Cytotoxicity Assay to monitor cytotoxicity in HepG2 cells - 16 hour (AID 1224876); further: nearly all actives have a fitted effect of over 45% in size
Method in brief: (§5)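 Cells and non-lytic dye reagent are dispensed together (600 HepG2 cells/well) and incubated 5 h before DMSO compound transfer. Kinetic fluorescence is then recorded in the same wells during 40 h at 37 C.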

[17] = A CellTox Green Cytotoxicity Assay to monitor cytotoxicity in HepG2 cells - 24 hour (AID 1224878); further: nearly all actives have a fitted effect of over 45% in size; further: potency means the concentration at half of the fitted maximal effect
Method in brief: as §5

[18] = A CellTox Green Cytotoxicity Assay to monitor cytotoxicity in HepG2 cells - 40 hour (AID 1224879); further: nearly all actives have a fitted effect of over 40% in size; further: potency means the concentration at half of the fitted maximal effect
Method in brief: as §5

[19] = qHTS RealTime-Glo MT Cell Viability Assay in HepG2 cells - 32 hour (AID 1224877); further: nearly all actives have a fitted effect of over 55% in size
Method in brief: as §1
On the % scale 0 is the no-effect control and ±100 the full control effect.

N=C(N)c1ccc2cc(OC(=O)c3ccc(N=C(N)N)cc3)ccc2c1
inactive: Potency [1] | outcome [2] | outcome [3] | Potency [4] | Potency [5] | activity change, positive = activation [6] 0.274% [at 42.5 µM] | Potency [7] | Potency [8] | Potency [9] | Potency [10] | Potency [11] | Potency [12] | Potency [13] | max response [14] 1.38% | Potency [15] | Potency [16] | Potency [17] | Potency [18]

CC(=O)CC(C)(C)C1CCCCC1
inactive: Potency [1] | outcome [2] | outcome [3] | Potency [4] | Potency [5] | Potency [7] | Potency [8] | Potency [9] | Potency [10] | Potency [11] | Potency [12] | Potency [13] | max response [14] 9.93% | Potency [15] | Potency [16] | Potency [19] | Potency [18]

CCCCOCCOCCOCc1cc2c(cc1CCC)OCO2
inactive: Potency [1] | outcome [3] | Potency [4] | Potency [7] | Potency [9] | Potency [10] | Potency [11] | Potency [12] | Potency [13] | max response [14] -15.9% | Potency [15] | Potency [16]
22.1 µM (active) and inactive: Potency [17] | Potency [18]

NC(CSCC(=O)O)C(=O)O (stereo not given)
inactive: Potency [1] | outcome [2] | outcome [3] | Potency [4] | Potency [5] | Potency [7] | Potency [8] | Potency [9] | Potency [10] | Potency [11] | Potency [12] | Potency [13] | Potency [19] | Potency [17] | Potency [18]

CC(=O)OCC(=O)[C@@]1(O)CC[C@H]2[C@@H]3CCC4=CC(=O)CC[C@]4(C)[C@H]3C(=O)C[C@@]21C
inactive: Potency [1] | Potency [4] | Potency [7] | Potency [9] | Potency [10] | Potency [11] | Potency [12] | Potency [13] | max response [14] -9.91% | Potency [15] | Potency [16] | Potency [19] | Potency [17] | Potency [18]

COC(=O)c1ccc(C)cc1C1=NC(C)(C(C)C)C(=O)N1 (stereo not given)
inactive: Potency [1] | outcome [3] | Potency [4] | Potency [5] | Potency [7] | Potency [8] | Potency [9] | Potency [10] | Potency [11] | Potency [12] | Potency [13] | max response [14] 5.2% | Potency [15] | Potency [16] | Potency [19] | Potency [17] | Potency [18]
